{
  "source": "PubChem BioAssay (Tox21)",
  "note": "Values joined by “and” are separate entries in the source; they are usually repeats but may differ in a detail not shown here. Identical values can stand only once. Results filed as inconclusive are left out. A call without a number means that no potency is given here. Active and inactive are the calls of the source. The call rests on the fitted dose curve. Potency means the concentration at half of the fitted maximal effect.",
  "data": [
    {"experiment": "qHTS assay to identify small molecule antagonists of the sonic hedgehog signaling (Shh) pathway (AID 1259369); further: nearly all actives have a fitted effect of over 45% in size", "conditions": "NIH/3T3 Gli1-Luc reporter, Shh antagonist, luminescence 24 h; series mostly up to 92.4 µM", "from_the_text": "U.S. Tox21 Program National Center for Advancing Translational Sciences [NCATS] NIH Chemical Genomics Center [NCGC] U.S. Environmental Protection Agency [EPA] National Institutes of Environmental Health Sciences [NIEHS] National Toxicology Program [NTP] U.S. Food and Drug Administration [FDA] Tox21 Assay Overview: The sonic hedgehog (Shh) pathway is essential for normal embryonic development. Dysregulation of the Shh pathway can cause severe developmental defects in organs. Therefore chemicals that interfere with the pathway are potential developmental toxicants. A cell line designated 3T3Gli1-Luc (DMB/OARSA/CFSAN/FDA, Laurel, MD), a NIH/3T3 derived clone containing stably integrated Gli1-Luc reporter is used to detect chemical interference of the Shh pathway, by changes in the expression of the firefly Luc gene under the control of the Gli1 transcriptional response element. This cell line was used to screen Tox21 libraries for identifying and prioritizing the potential developmental toxicants that interfere Shh pathway. Conditioned medium-stimulated mode was used to screen for chemicals inhibiting Shh signaling.\nTox21 Assay Protocol Summary: 3T3 Gli1-Luc cells were dispensed at 2,000 per well in 5uL of culture medium into white solid bottom 1536-well plates (Greiner Bio-One, Monroe, NC) using a Multidrop Combi (Thermo Scientific, Waltham, MA) dispenser. The assay plates were incubated at 37 C and 5% CO2 for 4hr, and then 23nL of compounds dissolved in DMSO and positive control were transferred using a Pintool station (Wako, San Diego, CA). The compound transfer was followed by the addition of 1ul conditioned medium or assay buffer using two separate tips of Flying Reagent Dispenser (FRD, Aurora Discovery, San Diego, CA). The assay plates were incubated at 37C and 5% CO2 for 24hr. For luciferase read, 4uL of Amplite Luciferase reporter gene assay reagent (AAT Bioquest, Inc. Sunnyvale, CA) was added to each well of the assay plates using FRD and incubated at room temperature for 30min. The luminescence signal was measured using a ViewLux plate reader (Perkin Elmer, Shelton, CT).", "values": [
      {"smiles": "CCc1ccccc1N", "Potency": "inactive"},
      {"smiles": "C=C(Cl)Cl", "Potency": "inactive"},
      {"smiles": "CC(Cc1ccccc1)NCc1ccccc1Cl", "note": "(stereo not given)", "Potency": "inactive"},
      {"smiles": "CCCCCCCCCCCCCCCl", "Potency": "inactive"},
      {"smiles": "O=C(CCl)CCl", "Potency": "19.3 µM (active)"},
      {"smiles": "CC(C)(c1ccccc1)c1cc(-n2nc3ccccc3n2)c(O)c(C(C)(C)c2ccccc2)c1", "Potency": "inactive"},
      {"smiles": "COc1ccccc1N1CCNCC1", "Potency": "inactive"},
      {"smiles": "CC(=O)OC(c1ccccc1)C(Cl)(Cl)Cl", "note": "(stereo not given)", "Potency": "inactive"},
      {"smiles": "CCCCOC(=O)CCC(=O)OCCCC", "Potency": "inactive"},
      {"smiles": "C=CC(=O)OCC", "Potency": "inactive"},
      {"smiles": "COc1ccc(C(O)(c2cncnc2)C2CC2)cc1", "note": "(stereo not given)", "Potency": "inactive"},
      {"smiles": "COc1ccc(C(=O)c2c(C)n(CCN3CCOCC3)c3ccccc23)cc1", "Potency": "inactive"},
      {"smiles": "CC(Oc1cc(Cl)c(Cl)cc1Cl)C(=O)O", "note": "(stereo not given)", "Potency": "inactive"},
      {"smiles": "CCCCCCCCCCCCN(C)C", "Potency": "inactive"},
      {"smiles": "Nc1cc(Cl)cc(C(=O)O)c1Cl", "Potency": "inactive"},
      {"smiles": "CN1C[C@H](C(=O)N[C@]2(C)O[C@@]3(O)[C@@H]4CCCN4C(=O)[C@H](Cc4ccccc4)N3C2=O)C=C2c3cccc4[nH]cc(c34)C[C@H]21", "Potency": "3.87 µM (active)"},
      {"smiles": "CCCBr", "Potency": "inactive"},
      {"smiles": "O=C(O)c1ccc(=O)[nH]c1", "Potency": "inactive"},
      {"smiles": "CCOP(=O)(SC(C)CC)N1CCSC1=O", "note": "(stereo not given)", "Potency": "inactive"},
      {"smiles": "CC(C)CCON=O", "Potency": "inactive"},
      {"smiles": "C[N+](C)(C)CCOC(=O)C(O)(c1ccccc1)c1ccccc1", "Potency": "inactive"},
      {"smiles": "Nc1ccc2c(c1)Cc1ccccc1-2", "Potency": "inactive"},
      {"smiles": "CC[N+]1(CCOC(=O)C(O)(c2ccccc2)c2ccccc2)CCCCC1", "Potency": "inactive"},
      {"smiles": "C[CH2][Hg][S]c1ccccc1C(=O)O", "Potency": "0.686 µM (active)"},
      {"smiles": "CN[C@@H](C)[C@H](O)c1ccccc1", "Potency": "inactive"},
      {"smiles": "C[C@]12C=CC3=C4CCC(=O)C=C4CC[C@H]3[C@@H]1CC[C@@H]2O", "Potency": "9.62 µM (active) and 14.6 µM (active)"},
      {"smiles": "C1CS1", "Potency": "inactive"},
      {"smiles": "COC(=O)Cc1ccccc1", "Potency": "inactive"},
      {"smiles": "N#CC(C#N)=Cc1ccc(O)c(O)c1", "Potency": "7.5 µM (active)"},
      {"smiles": "CCOP(=O)(O)C(N)=O", "Potency": "inactive"},
      {"smiles": "Clc1ccc(Cl)c(Cl)c1", "Potency": "inactive"},
      {"smiles": "C=CCc1ccccc1O", "Potency": "inactive"},
      {"smiles": "NC(=S)c1c(Cl)cccc1Cl", "Potency": "inactive"},
      {"smiles": "CC(O)CN1CCN(CC(=O)[O-])CCN(CC(=O)[O-])CCN(CC(=O)[O-])CC1.[Gd+3]", "note": "(stereo not given)", "Potency": "inactive"},
      {"smiles": "C#CC(O)(C=CCl)CC", "note": "(stereo not given)", "Potency": "inactive"},
      {"smiles": "CCCCCCCCCCCC[N+](C)(C)CCOc1ccccc1", "Potency": "3.44 µM (active) and 473 nM (active)"},
      {"smiles": "COc1ccc2c(c1OC)C(=O)O[C@H]2[C@@H]1c2cc3c(cc2CCN1C)OCO3", "Potency": "inactive"},
      {"smiles": "C=C(C)C(=O)OCCCCOC(=O)C(=C)C", "Potency": "inactive"},
      {"smiles": "N#CC(C#N)=C(C#N)C#N", "Potency": "14.3 µM (active)"},
      {"smiles": "OCCCl", "Potency": "inactive"}
    ]}
  ]
}
